Inhibition data for 107 compounds are collected here from PubChem BioAssay AID488 (PCMD, 2006).

Screen size: about 62,000 compounds; about 40 (0.06%) were called active. This is one part of a sample in which actives are shown more often than they occur. Cut-off read from the data, not from the text of the source: active = inhibition above about 22% (passing the limit was not always enough); inconclusive = no clear call, values can overlap the other calls.

This experiment has as its target Cathepsin B (Homo sapiens) (UniProt P07858). Description: cathepsin B inhibitors from pooled compounds, primary screen, biochemical, compound mixtures, AMC fluorescence (AID 488).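 Note: 0% = enzyme without compound and 100% = no enzyme blank.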 Conditions: Purified cathepsin B, AMC dipeptide fluorescence, active compounds read high,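 ten-compound pools at 5 µM per compound and 50 µM total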.
In the case of `CCN(CC)P(=O)(/C(Cl)=C\Nc1c(C)n(C)n(-c2ccccc2)c1=O)N(CC)CC`, the inhibition (commonly the change of the read-out against control, counted positive when it falls) is -1.45% (inactive).

As for `COc1ccc(C)c(Cn2c(-c3nonc3N)nc3ccccc32)c1`, the inhibition is 19.5% (inactive). The same measure for `c1ccc2[nH]c(-c3nc4ccccc4[nH]3)nc2c1`: -5.47% (inactive). In the case of `CCC(=O)c1ccc(OCC(O)CN2CCN(c3cccc(C(F)(F)F)c3)CC2)cc1` (configuration not stated), the inhibition was 2.81% (inactive). In the case of `CN1CCN(C(=O)C2C3C=CC(C3)C2C(=O)O)CC1` (configuration not stated) it was 5.22% (inactive); in that of `O=C(NCc1ccc(Cl)c(Cl)c1)c1cccnc1`, -2.21% (inactive); in that of `CC1CCC(NC(=O)c2ccc(N3CCCC3=O)cc2)CC1` (configuration not stated), -4.06% (inactive). In the case of `Cc1ccc(C(C(=O)NC2CCCC2)N(Cc2ccco2)C(=O)CCC(=O)Nc2ccccn2)cc1` (configuration not stated) it was 3.21% (inactive); in that of `Cc1ccc(C2c3c(oc4ccc(C)cc4c3=O)C(=O)N2CCCN2CCOCC2)cc1` (configuration not stated), 3.25% (inactive); in that of `COc1ccc(OC)c(NC(=O)CSc2nc3cccnc3n2C)c1`, -8.48% (inactive). The same measure for `C=CCC(NCCCO)c1cccc(OC)c1OC` (configuration not stated): 0.355% (inactive); for `CCCC(CCC(=O)OC)(C(=O)OCC)c1csc(N)n1` (configuration not stated): 6.54% (inactive).

Consider `COC(=O)[C@H](CCSC)NC(=O)Nc1ccc(OC)cc1`, for which the inhibition was 1.64% (inactive).

For `CN(CCCC(=O)Nc1nccs1)S(=O)(=O)c1ccc(Cl)cc1`, the inhibition is 3.83% (inactive). With `Cc1ccc(C(=O)Nc2ccc3c(c2)OCO3)cc1S(=O)(=O)N1CCCCC1`, the inhibition is 62.7% (active). In the case of `CCc1ccc(-c2nnn(Cc3nc4ccccc4s3)n2)cc1` it was 4.33% (inactive). `CCc1ccccc1NC(=O)CSc1nnc([C@@H](NC(=O)OC(C)(C)C)C(C)C)o1`: the inhibition was 5.22% (inactive).

On to `Cc1nc2cc(S(=O)(=O)C(F)(F)F)ccc2s1`, for which the inhibition was 1.09% (inactive). The same measure for `c1ccc2c(c1)OCC(c1nn3cnnc3s1)O2` (configuration not stated): -2.62% (inactive); for `O=C(OCc1ccccc1F)c1ccc2c(c1)OCCO2`: 8.22% (inactive).

In the case of `CCn1c(COc2cccc(OC)c2)nnc1SCC(=O)N1CCOCC1`, the inhibition is 2.62% (inactive). In the case of `CC(C)c1ccc(NS(=O)(=O)c2cn(C)c(=O)n(C)c2=O)cc1` it was 3.38% (inactive); in that of `Cc1cc(-n2nc(C)cc2C)n2ncc(-c3ccccc3)c2n1`, -1.95% (inactive).

`CC1=NCCN1S(=O)(=O)c1ccc(Br)c(C)c1`: the inhibition was -3% (inactive). The same measure for `CCOC(=O)c1ccc2[nH]c(C)c(CN3CCN(C)CC3)c(=O)c2c1`: 6.62% (inactive); for `CCCC(=O)N1c2ccccc2NC2=C(C(=O)CCC2)C1c1ccc(F)cc1` (configuration not stated): 4.79% (inactive); for `CC(c1nnc(SCC(=O)Nc2sccc2C#N)n1-c1ccc(Cl)cc1)N(C)C` (configuration not stated): 5.86% (inactive).

In the case of `CCCCn1c(CN2CCN(CCO)CC2)nc2ccccc21`, the inhibition is 2.92% (inactive).

On to `CC(C)C[C@H](NC(=O)[C@@H]1O[C@H]1C(=O)O)C(=O)NCCCCN=C(N)N`, for which the inhibition is 99.7% (active). In the case of `COc1cc(=O)[nH]c(=O)n1C(=O)Cc1ccccc1` it was 3.21% (inactive). The same measure for `CC(C)(C)NC(=O)NC(=O)COC(=O)Cn1c(C(F)(F)F)nc2ccccc21`: 0.995% (inactive); for `O=C(NCCN1C(=O)C2C3C=CC(C3)C2C1=O)Nc1ccccn1` (configuration not stated): 7.59% (inactive). The same measure for `COc1ccc(C(=O)Nc2ccc3c(c2)OCO3)cc1OC`: 1.18% (inactive). With `CC(=O)c1c(C)[nH]c(C(=O)NCCCN2CCCC2)c1C`, the inhibition was 3.25% (inactive). In the case of `COc1ccccc1-n1cnc2cc(NS(=O)(=O)c3ccccc3)ccc21` it was 4.81% (inactive); in that of `CCOc1ccc2[nH]c(=O)c(CN(Cc3nnnn3Cc3ccccc3)CC3CCCO3)cc2c1` (configuration not stated), 3.02% (inactive); in that of `CCCc1nc(N)nc2c1C(=O)CC(C)(C)C2`, 3.17% (inactive). The same measure for `COc1ccc(NC(=O)Nc2cccc3cccnc23)cc1`: 3.29% (inactive); for `Cc1ccccc1S(=O)(=O)Cc1ccc(C(=O)NCCN2CCCCC2C)o1` (configuration not stated): 3.67% (inactive); for `COC(=O)C1C(=O)CC(C)(O)C(C(=O)OC)C1c1ccc2c(c1)OCO2` (configuration not stated): 1.84% (inactive).

As for `CN(C(=O)c1ccccn1)c1nnc(-c2ccccn2)s1`, the inhibition was 4.35% (inactive). In the case of `CCOC(=O)c1cc2occc2n1CC(=O)N1CCN(C(=O)c2ccco2)CC1` it was 0.785% (inactive); in that of `Cn1c(=O)n(C)c2cc(CNc3ccc(N4CCOCC4)c(C(=O)O)c3)ccc21`, -0.23% (inactive); in that of `CCCS(=O)(=O)N1CCCC(C(=O)NCCN2CCCCC2C)C1` (configuration not stated), 3.97% (inactive). In the case of `COC(=O)C1=C(C)NC(=O)NC1/C=C/c1ccccc1` (configuration not stated) it was 4.12% (inactive). The same measure for `COc1cccc(NS(=O)(=O)c2ccc3[nH]cc(C(=O)NCCCOC(C)C)c(=O)c3c2)c1`: 5.5% (inactive).

For `O=C(c1ccc(=O)[nH]c1)N(Cc1ccco1)C1(C(=O)NC2CCCCC2)CCCCC1`, the inhibition is 2.12% (inactive).

For the compound `CN(C)/C=C/c1c(C#N)c(=O)ncn1Cc1ccccc1`, the inhibition is 4.44% (inactive). The same measure for `Cc1ccc(C)c(S(=O)(=O)n2cnc3ccccc32)c1`: -4.15% (inactive). The same measure for `C/C(Cl)=C\Cn1c(Nc2cccc(C)c2)nc2c1c(=O)n(C)c(=O)n2C`: 5.3% (inactive); for `CCCn1c(SCC(=O)N2CCc3ccccc32)nnc1-c1ccncc1`: 5.11% (inactive). In the case of `CC(C)(C)Nc1c(N)c(=O)oc2ccccc12` it was 1.79% (inactive); in that of `Cc1cccc(OCc2nnc(SCn3nnc4ccccc4c3=O)o2)c1`, -0.48% (inactive). As to `C=CCNC(=O)c1cc(-c2ccccc2O)on1`, the inhibition is -1.28% (inactive).

`Cc1nc2nc[nH]n2c(=O)c1NC(=O)c1cccc(OCC(C)C)c1`: the inhibition was 0.08% (inactive). Turning to `O=C(Cn1c(-c2cncs2)nc2ccccc21)NC1CCCC1`, the inhibition was 1.92% (inactive). The same measure for `CC1(C)Oc2ccc(C(=O)N3CCOCC3)cc2N(CC(=O)Nc2ccccc2)C1=O`: -0.39% (inactive); for `CCOC(=O)CSc1nnc(CNC(=O)c2cccs2)n1-c1ccccc1`: 3.94% (inactive). On to `CCC1Oc2ccc(Cl)cc2N(CC(=O)O)C1=O` (configuration not stated), for which the inhibition was 4.82% (inactive). In the case of `COCCCN(C(=O)Cn1ncc2c(=O)oc3ccc(C)cc3c21)C(C)c1ccncc1` (configuration not stated), the inhibition was 1.95% (inactive).

Regarding `CCCOc1ccc(NC(=O)C2CCCNC2=O)cc1` (configuration not stated), the inhibition was 0.055% (inactive). In the case of `CCOc1c(N2CCCCC2)c(=O)c1=O` it was -3.57% (inactive); in that of `COc1ccc(C(CC(=O)O)NC(=O)Cc2ccccc2)cc1` (configuration not stated), -0.455% (inactive). `Cc1ccc(C(=O)NCC(=O)O)cc1S(=O)(=O)N1CCCCC1`: the inhibition was 1.96% (inactive). The same measure for `COC(=O)c1c(NC(=O)CCN2CCOCC2)sc2c1CCCC2`: 3.41% (inactive); for `CC(=O)Nc1ccc(S(=O)(=O)Nc2ccc(N3CCOCC3)c(F)c2)cc1`: 1.35% (inactive).

Regarding `COc1ccc(-c2ccnc(SCC(=O)N3CCOCC3)n2)cc1`, the inhibition was -0.81% (inactive). In the case of `N#CCCn1ncc2ccccc21` it was -3.63% (inactive). The same measure for `CCC(=O)N1CCc2cc(S(=O)(=O)NC(C(=O)N3CCc4ccccc4C3)C(C)C)ccc21` (configuration not stated): 15.3% (inactive). The same measure for `CCCNc1ncnc2sc(C)c(C)c12`: 2.56% (inactive). On to `CC1=C(C(N)=O)C(c2ccc3c(c2)OCO3)n2nc(-c3cccc(C)c3)nc2N1` (configuration not stated), for which the inhibition is -4.66% (inactive).

As for `CCOC(=O)N1CCN(C(=O)c2ccc(S(=O)(=O)c3ccc(C)cc3)c(NC(C)=O)c2)CC1`, the inhibition was 0.155% (inactive).

In the case of `COc1cc2c(cc1NC(=O)CN1CCN(S(=O)(=O)c3ccc(F)cc3)CC1)oc1ccccc12`, the inhibition was 2.98% (inactive). The same measure for `O=C(Nc1ccc(Cl)cc1)c1ccsn1`: -2.12% (inactive); for `Cc1ccc(Cn2nnc3c(=O)n(CC(=O)N4CCCCC4)cnc32)cc1`: -4.83% (inactive); for `CC1Oc2ccccc2N(Cc2cccnc2)C1=O` (configuration not stated): 4.41% (inactive).

As for `CSCCC(NC(=O)c1ccc(=O)n(C)n1)c1nc2ccccc2[nH]1` (configuration not stated), the inhibition was -2.06% (inactive). The same measure for `CCOc1cc(-c2nc3cc(C)ccn3c2NCC2CCCO2)ccc1O` (configuration not stated): -4.66% (inactive); for `C=CCn1c(SCc2cc(C(=O)OC)c(C)o2)nnc1-c1ccncc1`: -5.06% (inactive). In the case of `N#Cc1cccc(NC(=O)CCC2CCCC2)c1` it was 0.985% (inactive). The same measure for `CC(C)C(c1nnnn1Cc1ccccc1)N1CCC(C(N)=O)CC1` (configuration not stated): -1.51% (inactive); for `COc1ccc2c(c1)C=CC1(O2)N(CCO)c2ccccc2C1(C)C` (configuration not stated): 2.88% (inactive); for `CC12COC3(C(=O)Nc4ccc(Cl)cn4)CC1CCC32C` (configuration not stated): 2.24% (inactive). Turning to `O=C(NCCN1CCOCC1)c1ccc2c(c1)ncn2C1CCCC1`, the inhibition is 2.62% (inactive).

Take `CCOC(=O)N1CCC(C(N)=O)CC1`: the inhibition is 7.54% (inactive). With `COc1ccc(C(C)=O)cc1COC(=O)Cn1cnc2ccccc2c1=O`, the inhibition was -0.265% (inactive). `CC(=O)Nc1cc(C(=O)O)ccc1S(=O)(=O)c1ccc(Cl)cc1`: the inhibition was -0.3% (inactive). In the case of `O=C(NCc1ccccn1)c1c(O)c2c([nH]c1=O)CCCC2` it was 4.33% (inactive).

On to `COC(=O)c1ccc(CSc2nncn2C)cc1`, for which the inhibition is 6.61% (inactive). The same measure for `Nc1nonc1-c1nc2ccccc2n1CCC(=O)O`: 23.8% (inactive); for `Cn1c(SCC(=O)N2CCOCC2)nnc1-c1ccc(NC(=O)c2ccccc2F)cc1`: -2.64% (inactive). As to `CSC1=N/C(=C\C=C\c2cccs2)C(=O)S1`, the inhibition is 9% (inactive). The same measure for `CC(=O)c1c(N2CCOCC2)nc(=S)n(Cc2ccccc2)c1C`: -2.31% (inactive); for `O=C(/C=N/O)Nc1ccccc1`: 3.15% (inactive); for `Cn1cccc1Cc1nnc(SCC(=O)NCCc2ccccc2)n1-c1ccc(F)cc1`: 4.42% (inactive). The same measure for `Cc1noc(C)c1S(=O)(=O)Nc1ccc(C(=O)O)cc1`: 5.64% (inactive); for `O=C(Cn1c(-c2ccc(Cl)cc2)noc1=O)N1CCN(c2ccccc2F)CC1`: -2.31% (inactive).

On to `Cn1c(=O)c2c(nc(N3CCCCCC3)n2CC(=O)c2ccc(Br)cc2)n(C)c1=O`, for which the inhibition is 6.96% (inactive). In the case of `CCOc1ccc(N=C2SC(C(=O)O)CC(=O)N2C)cc1` (configuration not stated) it was -1.85% (inactive); in that of `O=C(CN1CCOCC1)Nc1c2c(nc3c1CCC3)CCC2`, 0.235% (inactive); in that of `O=C(Cn1cnc2c(cnn2-c2ccc(F)cc2)c1=O)NCCc1ccccc1`, -5.56% (inactive). The same measure for `CCCCN(CC)C(=O)CN(C)S(=O)(=O)c1cccc2nsnc12`: 0.445% (inactive). In the case of `CCN(CC)C(=O)c1sc(NC(=O)c2ccco2)c(C#N)c1C` it was 7.73% (inactive).

On to `COc1nc(NCc2ccc(Cl)cc2)nc(OC)n1`, for which the inhibition was 6.46% (inactive). In the case of `CN1CCN(CC(=O)C23CC4CC(CC(C4)C2)C3)CC1` it was -16% (inactive); in that of `NC(=O)CSC1=Nc2ccccc2C2=NC(CCC(=O)NCc3ccc(F)cc3)C(=O)N12` (configuration not stated), 0.205% (inactive). As for `COC(=O)C1=C(N)Oc2cc(C)oc(=O)c2C1c1cccnc1` (configuration not stated), the inhibition was 1.64% (inactive).
